These results are taken from PubChem BioAssay (NCI).

SMILES strings stand for the structures. Compounds without any hit were thinned out: in the full panel of roughly 83,000, 20% have a hit.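 48-hour exposure, single concentration, 96-well plates; percent growth endpoint where 0 means no net growth. Active: below 10.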 A number with no mark means an inactive call. Active and inactive are the calls of the source.

Holding throughout (test): NCI-60 one-dose screen, 48 h (100 = growth as untreated, 0 = no growth, -100 = all killed)
Holding throughout (settings): 10 µM unless noted

Assay [1] has as its system SR leukemia.
For assay [2], the system named is RPMI-8226 leukemia.
Assay [3] deals with OVCAR-8 ovarian.
Assay [4] deals with OVCAR-5 ovarian.
Assay [5] concerns OVCAR-4 ovarian.
Assay [6] relates to SK-OV-3 ovarian.
Assay [7] relates to OVCAR-3 ovarian.
Assay [8] concerns HS 578T breast.
Assay [9] relates to NCI/ADR-RES ovarian.
For assay [10], the system named is IGROV1 ovarian.

As for `CC(=O)O[C@H]1CC2CCC3C(CC[C@@]4(C)C3C[C@H]([N+]3(C)CCCCC3)[C@@H]4OC(C)=O)[C@@]2(C)C[C@@H]1N1CCCCC1` (some centres not stated), the growth in [1] is 99.5%; in [2] it was 110%; in [3], 98.1%; in assay [4], 110%; in assay [5], 103%; in [6] it was 106%. Moreover, the figures for the growth in [7], in assay [8] and in [9] were 112%, 65% and 103%, respectively.
For `NC(=O)c1cc(I)ccc1NC(=O)/C=C/c1ccccc1`, the growth in [1] is 1.87% (active); in [2], -5.89% (active); in assay [3] it was 31%; in [4], 42.4%; in assay [5], 44.6%; in [6], 69.8%. Besides, the growth in assay [10] was -52.7% (active); in [7], -63.3% (active); in [9] it was -37.1% (active).
As to `O=S(=O)(NCCNc1nccc(-c2c(-c3ccc(F)c(O)c3)nc3occn23)n1)c1ccc(Cl)cc1`, the growth in assay [1] is 75.8%; in [2], 85.3%; in assay [3], 86%; in assay [4], 127%; in assay [5], 109%; in assay [6], 87.1%. The growth in assay [10] was 87.4%; in assay [7], 104%; in assay [8] it was 89%; in assay [9], 102%.
Consider `COc1ccc(Cc2cnc(NC(=O)c3cc(C)oc3C)s2)cc1`, for which the growth in assay [1] is 14.1%; in assay [2] it was 51.9%; in assay [3], 45.3%; in [4], 53.6%; in assay [5], 58.5%; in [6], 49.1%. Further, the growth is 15% in assay [7], 24.5% in assay [8] and 20.6% in assay [9].
For `Cc1ccccc1/C=C/C(=O)c1cccc(OCCCOc2cccc(C(=O)/C=C/c3ccccc3C)c2)c1`, the growth was 25.8% [3 µM] in [1]; -23.2% [3 µM] (active) in [2]; 101% [3 µM] in assay [3]; 126% [3 µM] in assay [4]; 84.6% [3 µM] in [5]; 109% [3 µM] in assay [6]. Further, the figures for the growth in assay [10], in [7] and in [9] were 102% [3 µM], 99.4% [3 µM] and 101% [3 µM], respectively.
For the compound `COc1cc(/C=C2/C=C(c3ccccc3)N(CCc3ccc(S(N)(=O)=O)cc3)C2=O)cc(OC)c1OC`, the growth was 82.4% in assay [1]; 66.8% in [2]; 91.6% in assay [3]; 118% in assay [4]; 101% in assay [5]; 103% in assay [6]. In addition, the growth was 101% in assay [10], 110% in assay [7] and 99.6% in assay [9].
Consider `O=C(N/N=C/c1c(Cl)cccc1Cl)c1cccnc1Nc1cccc(C(F)(F)F)c1`, for which the growth in assay [1] was 54.5%; in assay [2], 3.23% (active); in [3], 49.4%; in [4], 53.4%; in assay [5], 25.1%; in [6], 27%. The values for the growth in assay [10], in [7] and in [9] were 31.8%, 46.8% and 31%, respectively.
As to `CCOC(=O)n1ccn(C)c1=S`, the growth is 94.2% in assay [1]; 103% in assay [2]; 105% in assay [3]; 102% in assay [4]; 110% in [5]; 85.3% in assay [6]. In addition, the figures for the growth in [10], in assay [7] and in assay [9] were 110%, 106% and 107%, respectively.
With `Nc1n[nH]c2cccc(C#Cc3cccc(NC(=O)c4cc(F)cc(C(F)(F)F)c4)c3)c12`, the growth was 60.5% in [1]; 63.8% in [2]; 94.2% in [3]; 70.8% in assay [4]; 90.5% in [5]; 114% in assay [6]. Moreover, the growth was 25.5% in assay [10], 80.7% in assay [7] and 93.1% in assay [9].
For the compound `O=C(Nc1ccccc1O)c1ccc(CNC(=O)c2sccc2Nc2ccnc(C(F)(F)F)c2)cc1`, the growth was 36.2% in assay [1]; 24.3% in [2]; 35.8% in assay [3]; 45.6% in [4]; 48.3% in assay [5]; 57.2% in assay [6]. Besides, the values for the growth in assay [10], in [7] and in assay [9] were 41%, 41.3% and 24.1%, respectively.
In the case of `COc1ccc(/C=C(\C#N)n2nnc3cc(F)c(F)cc32)cc1`, the growth is 12.9% in assay [1]; 70.5% in assay [2]; 70.1% in [3]; 56.3% in assay [4]; 74% in assay [5]; 69.6% in [6]. For the same compound, the growth was 39.7% in [10], 21.5% in assay [7] and 19.6% in [9].
On to `Nc1ncc(-c2ccc3ncnc(Nc4cccc(Cl)c4)c3c2)cn1`, for which the growth in [1] was 33.6%; in assay [2], 44.5%; in assay [3], 46.8%; in assay [4], 26.4%; in assay [5] it was 70%; in [6], -10% (active). Also, the growth in assay [10] is 5.88% (active); in assay [7] it was 27.3%; in assay [9], 52.2%.
As to `N#CC(C#N)N=Nc1ccc(Br)cc1`, the growth was -15.2% (active) in assay [1]; 11.5% in assay [2]; 28% in assay [3]; 68.3% in assay [4]; 17.7% in assay [5]; 60.3% in assay [6]. The growth in assay [10] was 49.1%; in [7], 17.7%; in assay [9] it was 60.9%.
Regarding `Nc1ncnc2c1C(c1ccccc1)c1ccc3ccccc3c1O2` (configuration not stated), the growth in [1] is 55.1%; in assay [2], 80.8%; in [3] it was 79.6%; in assay [4] it was 99%; in [5], 86.5%; in assay [6], 64.7%. In addition, the growth is 93.9% in [7], 93.7% in [8] and 80.9% in [9].
`COc1ccc(C2=C(Br)C(=O)c3nc(C)ccc3C2=O)cc1`: the growth in [1] was 17.3%; in assay [2] it was 72.5%; in assay [3], 88.8%; in [4], 109%; in assay [5], 87.9%; in assay [6], 85.1%. Further, the growth in assay [10] is 87.5%; in assay [7], 40%; in [9] it was 97.4%.
In the case of `C[C@@H](CO)[C@@H]1CCC=C2CC[C@]3(C)[C@H](CC[C@@H]4[C@@]5(C)CCCNC(C)(C)[C@@H]5CC[C@]43C)[C@H]21`, the growth in assay [1] was -29.9% (active); in [2], -19.8% (active); in [3], 67.2%; in assay [4], 82.9%; in [5], 48.8%; in assay [6], 107%. For the same compound, the growth in [10] is 71.3%; in [7], 69.8%; in assay [9], 80.9%.
For the compound `O=C(Nc1cccc2ccccc12)NC1CC1`, the growth was 109% in assay [1]; 105% in assay [2]; 101% in [3]; 110% in [4]; 102% in [5]; 97.1% in [6]. The growth was 114% in assay [7], 108% in [8] and 111% in [9].
Regarding `COc1cc(OC)c(/C=C/C(=O)c2c(OC)cccc2OC)c(OC)c1`, the growth in [1] is 23.3%; in [2], 16.7%; in assay [3], 24.2%; in [4] it was 4.82% (active); in assay [5], 68.4%; in assay [6], 21.7%. The growth in assay [10] is -1.35% (active); in assay [7] it was -42.2% (active); in assay [9], -22.1% (active).
As to `O=C(/C=C/c1ccccc1)Nc1ncc(Cc2ccccc2Cl)s1`, the growth was 17.9% in [1]; 25.4% in [2]; 39.5% in [3]; 44% in [4]; 70.2% in assay [5]; 44.4% in assay [6]. In addition, the growth was 31.5% in [10], -24.2% (active) in assay [7] and 9.49% (active) in assay [9].
With `CCOC(=O)Cc1cnc(N/N=C(\C)c2cc3ccccc3o2)s1`, the growth in assay [1] was 106%; in assay [2], 98.6%; in assay [3] it was 94%; in assay [4] it was 99.7%; in [5], 93.5%; in assay [6], 92.1%. In addition, the growth is 87.4% in assay [10], 107% in [7] and 103% in [9].
In the case of `CC(C)COc1nc2c(c(=O)n(C)c(=O)n2C)n1C`, the growth in [1] was 90.8%; in assay [2], 110%; in assay [3], -6.67% (active); in [4], 112%; in assay [5] it was 97.7%; in assay [6], 90.7%. Besides, the figures for the growth in [10], in assay [7] and in [9] were 109%, 106% and 99.8%, respectively.
In the case of `OB1OCc2cc(/C=C/c3cccc(C(F)(F)F)c3)ccc21`, the growth is -1.55% (active) in assay [1]; 15.7% in assay [2]; 10.8% in assay [3]; 37.6% in assay [4]; -12.9% (active) in assay [5]; 15.9% in assay [6]. Besides, the growth in assay [10] is 16.8%; in [7], -27.3% (active); in assay [9], 15.2%.
As to `C=CC[Se]C(=O)Cc1c(C)n(C(=O)c2ccc(Cl)cc2)c2ccc(OC)cc12`, the growth is 2.02% (active) in [1]; -25.8% (active) in assay [2]; -38.1% (active) in assay [3]; -44.7% (active) in [4]; -50.7% (active) in assay [5]; -83% (active) in assay [6]. Besides, the growth in assay [10] was 2.4% (active); in [7], -40.6% (active); in [9] it was -7.75% (active).
Turning to `COc1cc2c(cc1OCCCN1CCN(CCCOc3cc4c(cc3OC)C(=O)N3CCC[C@H]3C=N4)CC1)C=CC(C)(C)O2`, the growth was -58.3% (active) in assay [1]; -8.49% (active) in assay [2]; -56.7% (active) in assay [3]; -80.7% (active) in [4]; -71.2% (active) in assay [5]; -89.1% (active) in assay [10]. The figures for the growth in assay [7], in [8] and in assay [9] were -75.6% (active), -77.9% (active) and 32.6%, respectively.
As for `Clc1ccc2c(c1)C(c1c[nH]c3ccccc13)(c1c[nH]c3ccccc13)CCO2`, the growth is 63.8% in assay [1]; 42.3% in assay [2]; 58.6% in assay [3]; 96% in assay [4]; 73.3% in [5]; 85.8% in assay [10]. Also, the growth in [7] is 81.2%; in assay [8], 76.6%; in assay [9] it was 92.2%.
For the compound `COc1ccc(-c2ccc(-c3ccc(C(=N)N)cc3)s2)cc1Cl`, the growth in [1] was -7.28% (active); in [2] it was -34.4% (active); in assay [3] it was -18.2% (active); in assay [4], 14.2%; in assay [5], -42% (active); in [6] it was 93%. Further, the growth in assay [7] is -88% (active); in assay [8] it was 44.9%; in assay [9], 78%.
Consider `C=CCN=c1sc2c(n1NC(=O)c1cc3ccc1CCc1ccc(cc1)CC3)C(=O)c1ccccc1C2=O`, for which the growth in [1] is -8.54% (active); in [2] it was -27.7% (active); in [3], 5.6% (active); in assay [4], -65.7% (active); in assay [5], -96.3% (active); in assay [6] it was 55.7%. In addition, the growth was -26.4% (active) in [7], -9.43% (active) in assay [8] and -12.8% (active) in [9].
Take `O=C1/C=C/[C@@H](O)[C@@H]2C[C@@H](O)C[C@H]2/C=C/CCC[C@H](CCc2ccccc2)O1`: the growth in [1] is 9.67% (active); in [2] it was 10.7%; in assay [3], 14.4%; in assay [4], 19.8%; in assay [5] it was 24.9%; in [10], 14.7%. Also, the growth in assay [7] was -42.1% (active); in assay [8] it was 47.8%; in assay [9], 5.65% (active).
Regarding `Cc1ccc(Nc2cc(N)nc(N)n2)cc1Cl`, the growth is 108% in assay [1]; 81.6% in [2]; 94.5% in assay [3]; 94.6% in assay [4]; 90.3% in assay [5]; 93.8% in assay [6]. For the same compound, the growth is 96.7% in assay [7], 98.3% in [8] and 97% in assay [9].
